# Source: PubChem BioAssay AID2284172 (EPA ToxCast)
# Calls of active or inactive are those of the source. How the source made its calls: active means hit-call score of the fitted dose curve at least 0.9, where 1 is the maximum; inactive means score below 0.9.
# Biological target: Voltage-dependent L-type calcium channel subunit alpha-1C (Rattus norvegicus) (UniProt P22002)
# Assay: ERF_FR_IC_rCACNA1C_Dihydropyridine: Eurofins (ERF) Calcium Ion Channel Binding (Dihydropyridine Site) LeadHunter Assay for rat Cav1.2 (L-type), conducted at France lab site
# Experimental: ERF_FR_IC_rCACNA1C_Dihydropyridine is a biochemical, single-readout assay that uses extracted gene-proteins in a cell-free assay. Measurements were taken 1.5 hour after chemical dosing in a 96-well plate. See Cav1.2 (L-type) Rat Calcium Ion Channel Binding (Dihydropyridine Site) Assay, Cerep.ERF_FR_IC_rCACNA1C_Dihydropyridine is an assay component calculated from the ERF_FR_IC_rCACNA1C_Dihydropyridine assay. It is designed to measure radioligand binding using a type of binding reporter as detected by scintillation counting with radiometry technology.Data from the assay component ERF_FR_IC_rCACNA1C_Dihydropyridine was analyzed at the assay endpoint, ERF_FR_IC_rCACNA1C_Dihydropyridine, in the positive analysis fitting direction relative to DMSO as the negative control and baseline of activity. Using a type of binding reporter, loss-of-signal activity can be used to understand changes in binding as they relate to gene CACNA1C. To generalize the intended target to other relatable targets, this assay endpoint is annotated to the ion channel intended target family, where the subfamily is voltage gated (Calcium).
# Rat brain cells are incubated for 90 minutes at room temprature with [3H]nitrendipine (0.25 nM) ligand and Nitrendipine as control inhibitor. Test Sample Requirements: Minimum for 1) Screen: 60 ul of 10 mM stock -OR- 1 mg (pre-weighed) for 10 uM final testing. […]
# Sequence of Voltage-dependent L-type calcium channel subunit alpha-1C (Rattus norvegicus) (P22002 whole entry, looked up): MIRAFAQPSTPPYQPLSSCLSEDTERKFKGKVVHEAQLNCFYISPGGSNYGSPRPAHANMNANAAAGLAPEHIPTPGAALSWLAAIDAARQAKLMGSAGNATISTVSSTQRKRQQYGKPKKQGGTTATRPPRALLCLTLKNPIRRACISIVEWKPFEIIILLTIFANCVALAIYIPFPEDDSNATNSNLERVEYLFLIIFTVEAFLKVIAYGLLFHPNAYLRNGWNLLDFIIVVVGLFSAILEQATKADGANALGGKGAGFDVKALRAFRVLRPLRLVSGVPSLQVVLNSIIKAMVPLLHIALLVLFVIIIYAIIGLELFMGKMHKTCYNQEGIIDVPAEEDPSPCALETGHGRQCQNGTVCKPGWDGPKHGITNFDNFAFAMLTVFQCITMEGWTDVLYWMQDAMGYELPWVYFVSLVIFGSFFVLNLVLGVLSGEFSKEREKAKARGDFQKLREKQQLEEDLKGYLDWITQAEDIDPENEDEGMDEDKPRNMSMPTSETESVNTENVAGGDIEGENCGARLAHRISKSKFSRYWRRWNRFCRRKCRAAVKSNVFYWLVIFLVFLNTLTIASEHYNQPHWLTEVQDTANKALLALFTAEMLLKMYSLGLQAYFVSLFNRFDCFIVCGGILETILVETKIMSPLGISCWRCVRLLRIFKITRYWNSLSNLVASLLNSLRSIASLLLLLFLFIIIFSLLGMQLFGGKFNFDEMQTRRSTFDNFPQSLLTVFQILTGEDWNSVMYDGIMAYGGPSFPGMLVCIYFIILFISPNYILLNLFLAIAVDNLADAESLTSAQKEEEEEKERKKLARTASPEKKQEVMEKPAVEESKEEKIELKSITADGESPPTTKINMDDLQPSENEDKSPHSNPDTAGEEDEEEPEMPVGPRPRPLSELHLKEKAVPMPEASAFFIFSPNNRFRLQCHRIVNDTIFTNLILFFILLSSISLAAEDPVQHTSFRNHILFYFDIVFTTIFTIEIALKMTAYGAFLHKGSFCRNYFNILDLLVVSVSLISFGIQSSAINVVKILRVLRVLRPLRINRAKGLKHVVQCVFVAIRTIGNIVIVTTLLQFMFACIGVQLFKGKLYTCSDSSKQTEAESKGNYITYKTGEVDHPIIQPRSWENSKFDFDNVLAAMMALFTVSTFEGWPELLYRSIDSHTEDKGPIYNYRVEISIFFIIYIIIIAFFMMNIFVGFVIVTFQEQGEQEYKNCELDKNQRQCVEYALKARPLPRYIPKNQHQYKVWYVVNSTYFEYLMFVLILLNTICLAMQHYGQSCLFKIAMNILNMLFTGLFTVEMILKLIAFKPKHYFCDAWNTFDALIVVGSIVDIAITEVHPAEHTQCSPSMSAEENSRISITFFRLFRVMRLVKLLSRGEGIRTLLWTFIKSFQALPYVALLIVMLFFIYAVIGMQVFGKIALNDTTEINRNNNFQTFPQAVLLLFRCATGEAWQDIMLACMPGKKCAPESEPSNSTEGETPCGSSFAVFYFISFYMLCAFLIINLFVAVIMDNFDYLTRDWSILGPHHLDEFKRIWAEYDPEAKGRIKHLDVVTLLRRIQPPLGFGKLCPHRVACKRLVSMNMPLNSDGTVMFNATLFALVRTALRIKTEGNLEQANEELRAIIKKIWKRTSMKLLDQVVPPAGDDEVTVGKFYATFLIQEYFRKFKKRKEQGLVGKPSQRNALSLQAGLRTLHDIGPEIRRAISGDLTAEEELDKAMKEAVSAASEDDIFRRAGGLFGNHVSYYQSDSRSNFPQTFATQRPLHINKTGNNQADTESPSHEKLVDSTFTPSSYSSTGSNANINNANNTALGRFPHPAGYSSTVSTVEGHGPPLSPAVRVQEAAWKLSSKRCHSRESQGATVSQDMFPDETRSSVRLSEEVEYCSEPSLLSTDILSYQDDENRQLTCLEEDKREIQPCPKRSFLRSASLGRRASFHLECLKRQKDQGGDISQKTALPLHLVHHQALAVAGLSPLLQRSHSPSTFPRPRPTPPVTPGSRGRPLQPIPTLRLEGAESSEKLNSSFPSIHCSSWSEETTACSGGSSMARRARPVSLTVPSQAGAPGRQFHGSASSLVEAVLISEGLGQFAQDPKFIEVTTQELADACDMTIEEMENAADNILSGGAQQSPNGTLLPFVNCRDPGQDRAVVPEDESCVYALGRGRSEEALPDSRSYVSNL
smiles,measurement,value
COc1cc(CCC(=O)CC(=O)CCc2ccc(O)c(OC)c2)ccc1O,AC50,3.16 µM (active)
